# Measured values taken from paper PMC7862700, “An all-to-all approach to the identification of sequence-specific readers for epigenetic DNA modifications on cytosine”.
# Tests used:
# Assay in all cases: DAPPL (digital affinity profiling via proximity ligation, sequencing); 10 mM Tris-HCl pH 7.5, 50 mM NaCl, 1 mM DTT, 4% glycerol, room temperature, 30 min; GST-TFs on glutathione beads, 16-mer random dsDNA library, 0.1% formaldehyde crosslink after washing; high values mean tight binding
# Conditions in all cases: protein: recombinant; tags: N-terminal GST; dsDNA, one strand shown
# FLI1 = target: T1, FLI1 (Homo sapiens, UniProt Q01543 1-452)
# T1 sequence: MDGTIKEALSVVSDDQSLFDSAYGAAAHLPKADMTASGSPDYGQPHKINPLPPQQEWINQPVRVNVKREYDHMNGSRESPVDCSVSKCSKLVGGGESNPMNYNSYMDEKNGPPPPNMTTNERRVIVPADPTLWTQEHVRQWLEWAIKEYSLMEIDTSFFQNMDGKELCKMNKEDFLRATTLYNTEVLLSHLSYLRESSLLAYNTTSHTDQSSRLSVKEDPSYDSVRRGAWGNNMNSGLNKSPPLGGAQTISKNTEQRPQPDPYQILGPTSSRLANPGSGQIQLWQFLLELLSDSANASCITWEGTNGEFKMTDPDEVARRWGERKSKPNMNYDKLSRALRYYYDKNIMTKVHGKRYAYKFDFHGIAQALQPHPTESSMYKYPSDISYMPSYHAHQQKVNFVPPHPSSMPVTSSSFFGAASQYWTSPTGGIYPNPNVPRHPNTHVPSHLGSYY
# Method in brief: (§1)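 Human transcription factors fused to GST were expressed in yeast, captured on glutathione beads, given DNA barcodes and pooled with a GST-only negative control. Pools were incubated with 200 nmole of a 16-mer random double-stranded DNA library in Tris/NaCl/DTT/glycerol buffer at room temperature for 30 min. They were then washed, crosslinked with 0.1% formaldehyde, proximity-ligated (BsaI/T4 ligase, 1 h, 37 °C), PCR-amplified and sequenced on an Illumina NextSeq500. Binding signal is each 6-mer's read frequency for a factor divided by its frequency for the GST control.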
# ELF1 = ELF1 (Homo sapiens, UniProt P32519 1-619)
# Method in brief: as §1
# EHF = target: T2, EHF (Homo sapiens, UniProt Q9NZC4 1-300)
# T2 sequence: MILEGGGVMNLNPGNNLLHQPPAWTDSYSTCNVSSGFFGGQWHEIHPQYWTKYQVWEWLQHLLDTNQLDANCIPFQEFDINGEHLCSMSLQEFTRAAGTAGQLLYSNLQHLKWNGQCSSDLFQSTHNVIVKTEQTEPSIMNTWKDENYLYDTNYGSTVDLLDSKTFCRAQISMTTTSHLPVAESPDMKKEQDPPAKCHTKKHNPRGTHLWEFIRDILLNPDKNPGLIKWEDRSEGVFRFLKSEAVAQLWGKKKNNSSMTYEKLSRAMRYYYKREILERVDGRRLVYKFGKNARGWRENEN
# Method in brief: as §1
# ELK3 = target: T3, ELK3 (Homo sapiens, UniProt P41970 1-407)
# T3 sequence: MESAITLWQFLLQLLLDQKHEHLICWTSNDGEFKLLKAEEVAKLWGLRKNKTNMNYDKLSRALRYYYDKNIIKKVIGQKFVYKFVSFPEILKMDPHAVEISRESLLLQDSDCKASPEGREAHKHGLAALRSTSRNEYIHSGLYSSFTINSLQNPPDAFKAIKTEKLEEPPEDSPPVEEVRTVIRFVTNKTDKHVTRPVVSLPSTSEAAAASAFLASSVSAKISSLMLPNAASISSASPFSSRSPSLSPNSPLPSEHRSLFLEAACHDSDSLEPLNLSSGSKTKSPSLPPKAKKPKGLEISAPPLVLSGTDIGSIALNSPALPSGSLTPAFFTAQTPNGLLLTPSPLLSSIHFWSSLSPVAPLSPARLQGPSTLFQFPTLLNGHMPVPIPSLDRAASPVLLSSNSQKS
# Method in brief: as §1
# SPIC = target: T4, SPIC (Homo sapiens, UniProt Q8N5J4 1-248)
# T4 sequence: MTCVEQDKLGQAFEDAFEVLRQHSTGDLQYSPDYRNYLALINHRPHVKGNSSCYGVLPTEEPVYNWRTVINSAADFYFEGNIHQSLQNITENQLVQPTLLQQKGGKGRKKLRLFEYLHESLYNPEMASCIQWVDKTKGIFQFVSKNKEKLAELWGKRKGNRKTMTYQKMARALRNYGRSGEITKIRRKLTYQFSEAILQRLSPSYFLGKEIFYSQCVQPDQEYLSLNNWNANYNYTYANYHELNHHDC
# Method in brief: as §1
# ELF4 = ELF4 (Homo sapiens, UniProt Q99607 1-663)
# Method in brief: as §1
# ELK4 = target: T5, ELK4 (Homo sapiens, UniProt P28324-2 1-405)
# T5 sequence: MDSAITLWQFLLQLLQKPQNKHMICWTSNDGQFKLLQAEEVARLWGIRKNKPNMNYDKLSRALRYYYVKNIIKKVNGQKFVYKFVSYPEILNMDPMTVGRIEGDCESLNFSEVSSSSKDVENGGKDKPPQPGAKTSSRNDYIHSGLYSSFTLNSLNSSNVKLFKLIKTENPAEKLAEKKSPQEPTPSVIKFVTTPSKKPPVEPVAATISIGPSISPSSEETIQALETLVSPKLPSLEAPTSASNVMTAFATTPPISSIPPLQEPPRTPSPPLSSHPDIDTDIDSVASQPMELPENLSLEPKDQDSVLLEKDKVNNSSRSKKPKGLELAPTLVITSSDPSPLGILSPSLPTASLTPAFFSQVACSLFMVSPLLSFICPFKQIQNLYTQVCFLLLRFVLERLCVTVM
# Method in brief: as §1
# ETV2 = target: T6, ETV2 (Homo sapiens, UniProt O00321 1-342)
# T6 sequence: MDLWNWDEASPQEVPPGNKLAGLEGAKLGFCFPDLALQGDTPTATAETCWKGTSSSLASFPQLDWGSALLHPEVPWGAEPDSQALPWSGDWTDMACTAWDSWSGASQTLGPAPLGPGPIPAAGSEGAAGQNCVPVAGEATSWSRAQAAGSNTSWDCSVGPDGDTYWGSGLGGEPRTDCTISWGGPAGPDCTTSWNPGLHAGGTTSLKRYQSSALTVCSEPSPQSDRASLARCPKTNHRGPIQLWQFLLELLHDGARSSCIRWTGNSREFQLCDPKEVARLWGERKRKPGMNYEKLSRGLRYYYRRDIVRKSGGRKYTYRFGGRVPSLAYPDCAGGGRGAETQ
# Method in brief: as §1
# ELF3 = target: T7, ELF3 (Homo sapiens, UniProt P78545 1-371)
# T7 sequence: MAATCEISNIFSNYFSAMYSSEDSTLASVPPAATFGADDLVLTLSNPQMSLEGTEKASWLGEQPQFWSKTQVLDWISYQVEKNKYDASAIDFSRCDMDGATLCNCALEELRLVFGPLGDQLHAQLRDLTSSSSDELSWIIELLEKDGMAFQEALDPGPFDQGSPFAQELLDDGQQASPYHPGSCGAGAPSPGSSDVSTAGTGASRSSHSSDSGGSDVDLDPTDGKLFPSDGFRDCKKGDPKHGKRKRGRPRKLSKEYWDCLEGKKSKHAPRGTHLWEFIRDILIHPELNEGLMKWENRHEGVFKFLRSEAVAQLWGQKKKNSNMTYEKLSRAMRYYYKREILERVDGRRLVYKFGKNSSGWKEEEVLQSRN
# Method in brief: as §1
# ERF = target: T8, ERF (Homo sapiens, UniProt P50548 1-548)
# T8 sequence: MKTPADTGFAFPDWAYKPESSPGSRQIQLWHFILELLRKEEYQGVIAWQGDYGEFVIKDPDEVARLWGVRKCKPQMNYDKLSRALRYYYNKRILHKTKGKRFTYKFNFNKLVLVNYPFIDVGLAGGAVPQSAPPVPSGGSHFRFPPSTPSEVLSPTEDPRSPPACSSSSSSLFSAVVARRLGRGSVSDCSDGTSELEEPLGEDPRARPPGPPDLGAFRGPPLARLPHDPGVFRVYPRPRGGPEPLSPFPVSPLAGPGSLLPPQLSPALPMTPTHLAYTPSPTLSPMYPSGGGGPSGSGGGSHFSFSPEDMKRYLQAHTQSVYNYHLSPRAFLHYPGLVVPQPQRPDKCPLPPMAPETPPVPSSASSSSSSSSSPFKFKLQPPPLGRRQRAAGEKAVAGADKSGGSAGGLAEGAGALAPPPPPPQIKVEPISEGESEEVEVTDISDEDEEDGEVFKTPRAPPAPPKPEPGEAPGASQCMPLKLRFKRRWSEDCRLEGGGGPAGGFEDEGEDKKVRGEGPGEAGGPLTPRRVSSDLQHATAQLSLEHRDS
# Method in brief: as §1
# ETS2 = target: T9, ETS2 (Homo sapiens, UniProt P15036 1-469)
# T9 sequence: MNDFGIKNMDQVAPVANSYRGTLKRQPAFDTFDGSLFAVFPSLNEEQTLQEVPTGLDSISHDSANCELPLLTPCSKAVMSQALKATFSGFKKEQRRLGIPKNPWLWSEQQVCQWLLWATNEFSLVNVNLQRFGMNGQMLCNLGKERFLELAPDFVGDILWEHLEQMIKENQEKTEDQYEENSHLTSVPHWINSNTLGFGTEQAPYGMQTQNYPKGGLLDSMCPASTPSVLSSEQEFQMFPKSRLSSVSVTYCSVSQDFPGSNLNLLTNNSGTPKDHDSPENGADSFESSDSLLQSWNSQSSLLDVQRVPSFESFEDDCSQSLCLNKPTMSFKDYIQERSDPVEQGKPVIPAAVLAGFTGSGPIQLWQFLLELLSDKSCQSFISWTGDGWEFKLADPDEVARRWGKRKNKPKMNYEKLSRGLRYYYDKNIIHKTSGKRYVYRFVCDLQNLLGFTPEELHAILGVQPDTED
# Method in brief: as §1
# ETV6 = ETV6 (Homo sapiens, UniProt P41212 1-452)
# Method in brief: as §1
# Sequence of ELF1 (P32519 whole entry): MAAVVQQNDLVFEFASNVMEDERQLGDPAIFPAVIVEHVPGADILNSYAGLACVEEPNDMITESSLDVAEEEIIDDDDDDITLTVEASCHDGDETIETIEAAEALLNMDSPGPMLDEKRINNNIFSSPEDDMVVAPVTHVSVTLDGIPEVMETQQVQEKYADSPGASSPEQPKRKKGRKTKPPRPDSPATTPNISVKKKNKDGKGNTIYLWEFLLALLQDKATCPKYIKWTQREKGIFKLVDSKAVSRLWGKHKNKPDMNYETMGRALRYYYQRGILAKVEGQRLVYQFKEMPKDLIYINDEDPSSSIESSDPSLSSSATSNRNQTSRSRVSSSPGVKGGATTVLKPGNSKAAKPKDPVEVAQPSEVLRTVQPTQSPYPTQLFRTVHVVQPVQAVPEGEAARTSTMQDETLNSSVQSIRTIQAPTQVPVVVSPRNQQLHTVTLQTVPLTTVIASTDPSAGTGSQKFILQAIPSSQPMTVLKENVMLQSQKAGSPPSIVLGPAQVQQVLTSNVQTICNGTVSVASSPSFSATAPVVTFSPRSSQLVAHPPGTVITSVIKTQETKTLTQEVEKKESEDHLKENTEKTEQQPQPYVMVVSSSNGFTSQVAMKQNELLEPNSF
# Sequence of ETV6 (P41212 whole entry): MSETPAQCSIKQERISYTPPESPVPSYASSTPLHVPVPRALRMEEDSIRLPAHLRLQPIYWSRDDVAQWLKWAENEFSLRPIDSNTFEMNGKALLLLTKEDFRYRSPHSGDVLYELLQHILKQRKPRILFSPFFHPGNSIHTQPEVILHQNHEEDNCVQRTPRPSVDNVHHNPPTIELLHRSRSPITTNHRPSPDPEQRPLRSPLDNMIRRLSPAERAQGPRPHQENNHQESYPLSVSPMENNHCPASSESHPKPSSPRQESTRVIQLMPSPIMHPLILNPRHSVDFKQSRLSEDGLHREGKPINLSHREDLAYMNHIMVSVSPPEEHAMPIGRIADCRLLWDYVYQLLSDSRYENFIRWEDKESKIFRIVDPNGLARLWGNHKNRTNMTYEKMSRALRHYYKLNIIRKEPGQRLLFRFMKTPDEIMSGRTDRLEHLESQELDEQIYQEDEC
# Sequence of ELF4 (Q99607 whole entry): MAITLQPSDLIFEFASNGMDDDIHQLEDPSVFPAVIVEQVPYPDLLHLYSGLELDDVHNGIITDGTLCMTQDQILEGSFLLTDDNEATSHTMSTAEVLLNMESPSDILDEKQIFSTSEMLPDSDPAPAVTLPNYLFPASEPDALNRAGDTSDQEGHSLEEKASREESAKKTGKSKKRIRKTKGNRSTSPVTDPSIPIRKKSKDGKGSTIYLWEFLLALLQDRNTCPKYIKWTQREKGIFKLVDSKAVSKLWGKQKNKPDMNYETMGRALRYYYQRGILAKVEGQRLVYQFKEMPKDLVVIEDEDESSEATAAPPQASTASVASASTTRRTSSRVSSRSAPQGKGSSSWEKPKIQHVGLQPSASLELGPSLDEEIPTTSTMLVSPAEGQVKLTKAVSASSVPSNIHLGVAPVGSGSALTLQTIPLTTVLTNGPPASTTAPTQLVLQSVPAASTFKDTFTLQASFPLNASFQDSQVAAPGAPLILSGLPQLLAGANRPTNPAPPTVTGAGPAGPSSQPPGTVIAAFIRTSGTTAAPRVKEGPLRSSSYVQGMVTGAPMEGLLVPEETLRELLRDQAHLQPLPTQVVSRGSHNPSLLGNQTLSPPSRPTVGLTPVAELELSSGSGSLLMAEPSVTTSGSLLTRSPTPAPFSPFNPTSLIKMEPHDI
sequence,measurement,setting,value
GATTTA,binding signal,FLI1,"1.02 fold enrichment (6-mer frequency, TF over GST control)"
same,binding signal,ELF1,"1 fold enrichment (6-mer frequency, TF over GST control)"
same,binding signal,EHF,"1.11 fold enrichment (6-mer frequency, TF over GST control)"
same,binding signal,ELK3,"1.08 fold enrichment (6-mer frequency, TF over GST control)"
same,binding signal,SPIC,"1.02 fold enrichment (6-mer frequency, TF over GST control)"
same,binding signal,ELF4,"1.05 fold enrichment (6-mer frequency, TF over GST control)"
same,binding signal,ELK4,"1.02 fold enrichment (6-mer frequency, TF over GST control)"
same,binding signal,ETV2,"1.05 fold enrichment (6-mer frequency, TF over GST control)"
same,binding signal,ELF3,"1.02 fold enrichment (6-mer frequency, TF over GST control)"
same,binding signal,ERF,"1.02 fold enrichment (6-mer frequency, TF over GST control)"
same,binding signal,ETS2,"1 fold enrichment (6-mer frequency, TF over GST control)"
same,binding signal,ETV6,"1.05 fold enrichment (6-mer frequency, TF over GST control)"
